Data on 39 molecules can be found in PubChem BioAssay (NCI).

The panel holds about 79,000 compounds, 15% with a hit somewhere; the sample as a whole holds those more often. Unmarked numbers belong to inactive results. Activity calls are given as the source filed them. Cut-off read from the data, not from the text of the source: active = growth inhibition above about 70%; inactive = the rest.

The first test in a line: NCI Yeast Anticancer Drug Screen. Data for the sgs1 strain (AID 173).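 Note: 0% = growth of vehicle-only control cultures.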 The following applies: S. cerevisiae sgs1 mutant, at 3.7 µM, active compounds read high. In a few lines:
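Inhibition of yeast growth served as the measure. The mutant strain was treated with each compound, and growth was normalised to cultures receiving vehicle alone.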
`Nc1ncc(-c2ccc(Br)cc2)s1`: the growth inhibition was 26%.

For `Cc1cc2cc3cc(C)c(N)cc3nc2cc1N`, the growth inhibition is -21%.

For `CC12C(=O)OC(=O)C(c3ccccc31)c1ccccc12`, the growth inhibition is -8%.

For the molecule `c1ccc2c(OCC3CO3)cccc2c1` (stereo not given), the growth inhibition is 41%.

`CCOC(=N)c1ccc(O)c(OC)c1`: the growth inhibition was -5%.

With `Nc1cc(N)c(N=Nc2cccc3c(S(=O)(=O)O)cccc23)cc1N=Nc1cc([N+](=O)[O-])ccc1O`, the growth inhibition is 24%.

With `COC(=O)Oc1cc(Cl)c(Cl)cc1Cl`, the growth inhibition was 0%.

Take `O=C(O)C1CC(c2ccccc2)=NN1c1ccccc1` (stereo not given): the growth inhibition was -34%.

Turning to `COc1cc([C@@H]2c3cc4c(cc3[C@@H](Nc3ccc(NC(=O)c5cc([N+](=O)[O-])cn5C)cc3)[C@H]3COC(=O)[C@H]23)OCO4)cc(OC)c1O`, the growth inhibition was 6%.

`O=C(O)c1ccccc1/C=N/N=C1c2ccccc2-c2ccccc21`: the growth inhibition is 2%.

Take `O=C1CC(=O)c2ccccc21`: the growth inhibition was 2%.

Regarding `Nc1ncnc2c1ncn2C1OC(CO)CC1O` (stereo not given), the growth inhibition is 2%.

The same test, now with this note: S. cerevisiae sgs1 mutant, at 11.0 µM, active compounds read high.
Turning to `CS(=O)(=O)SCc1ccc([N+](=O)[O-])cc1`, the growth inhibition is 97% (active).

As for `Cc1csc(=S)n1OC(=O)NC1CCCCC1`, the growth inhibition was 99% (active).

For `CCOc1ccc(NC(=O)C2=C(C)NC(C)=C(C(=O)Nc3ccc(OCC)cc3)C2c2cccc([N+](=O)[O-])c2)cc1`, the growth inhibition was 4%.

As to `CC(C)(C)N=C(NO)c1ccccc1`, the growth inhibition is 14%.

`CCCCC/C(=C(\C#N)C(=O)OCC)c1ccccc1`: the growth inhibition is 2%.

In the case of `O=C(NCCCl)Sc1ccc(Cl)cc1`, the growth inhibition was 22%.

As to `O=C1Nc2ccc(Br)cc2C1=Nc1ccc2c(c1)OCO2`, the growth inhibition was -30%.

As to `CCC(C)OC(=O)Nc1ccc(C)c(NC(=O)OC(C)CC)c1` (stereo not given), the growth inhibition is -5%.

For the molecule `O=C(O)c1cc2ccc(Cl)cc2c(O)c1C1=CCCCC1`, the growth inhibition was 39%.

For the molecule `CN(C)Cc1cc(N=Nc2ccc(Cl)cc2)ccc1OC(=O)c1ccccc1`, the growth inhibition is 9%.

For the molecule `CN1CCN(C(=O)/C=C/C(=O)c2ccccc2)CC1`, the growth inhibition was 42%.

As for `CCCC/C=C/C(C)(C(=O)OCC)C(=O)OCC`, the growth inhibition is 3%.

`Cc1nc(-c2cc3cc([N+](=O)[O-])ccc3oc2=O)cs1`: the growth inhibition was 42%.

As for `Cc1nc2ccccc2nc1NNc1ccccc1`, the growth inhibition was 8%.

Consider `CN(C)[C@@H]1C(=O)C(C(N)=O)=C(O)[C@@]2(O)C(=O)C3=C(O)c4c(O)cccc4C[C@H]3C[C@@H]12`, for which the growth inhibition is 26%.

As for `COc1ccc(NC(=O)CC2SC(=Nc3ccccc3C)NC2=O)c([N+](=O)[O-])c1` (stereo not given), the growth inhibition is 9%.

Consider `COc1cc(O)c2c(c1O)C(=O)c1cc(C)ncc1C2=O`, for which the growth inhibition is 77% (active).

Consider `CSc1nnc(SC)nn1`, for which the growth inhibition is 0%.

`COc1cc(/C=C2\CCC/C(=C\c3ccc(O)c(OC)c3)C2=O)ccc1O`: the growth inhibition is 3%.

In the case of `CN(C)CCNC(=O)c1cccc2cc([N+](=O)[O-])ccc12`, the growth inhibition was 49%.

Take `CCC(C)(C)c1ccc(Oc2cccc(C(=O)O)c2)cc1`: the growth inhibition is 28%.

As to `CCCCCCSc1ncnc2[nH]ncc12`, the growth inhibition was 0%.

With `CC(=O)Nc1ccc(/C=C/[N+](=O)[O-])cc1`, the growth inhibition is 15%.

Regarding `CCOC(=O)c1[nH]n(-c2ccccc2)c(=O)c1C=NC(=S)C(N)=S`, the growth inhibition is 41%.

Consider `CCCC(O)C1CC(C(C)C)CCC1C` (stereo not given), for which the growth inhibition was 4%.

Take `O=[n+]1c2ccccc2n([O-])c2cc(Br)ccc21`: the growth inhibition was 97% (active).

As to `CN(C)CCNC(=O)c1cccc2c1Oc1c(cccc1[N+](=O)[O-])O2`, the growth inhibition is -1%.

`Nc1ncc(-c2ccc(Br)cc2)s1`: the growth inhibition was 34%.

Regarding `Cc1cc2cc3cc(C)c(N)cc3nc2cc1N`, the growth inhibition was 0%.

For `CC12C(=O)OC(=O)C(c3ccccc31)c1ccccc12`, the growth inhibition is -1%.

Take `c1ccc2c(OCC3CO3)cccc2c1` (stereo not given): the growth inhibition is 72% (active).

Take `CCOC(=N)c1ccc(O)c(OC)c1`: the growth inhibition was -4%.

Turning to `Nc1cc(N)c(N=Nc2cccc3c(S(=O)(=O)O)cccc23)cc1N=Nc1cc([N+](=O)[O-])ccc1O`, the growth inhibition was 19%.

For the molecule `COC(=O)Oc1cc(Cl)c(Cl)cc1Cl`, the growth inhibition was 1%.

In the case of `O=C(O)C1CC(c2ccccc2)=NN1c1ccccc1` (stereo not given), the growth inhibition is -16%.

Take `COc1cc([C@@H]2c3cc4c(cc3[C@@H](Nc3ccc(NC(=O)c5cc([N+](=O)[O-])cn5C)cc3)[C@H]3COC(=O)[C@H]23)OCO4)cc(OC)c1O`: the growth inhibition was 30%.

As for `O=C(O)c1ccccc1/C=N/N=C1c2ccccc2-c2ccccc21`, the growth inhibition was 1%.

As to `O=C1CC(=O)c2ccccc21`, the growth inhibition is 6%.

Regarding `Nc1ncnc2c1ncn2C1OC(CO)CC1O` (stereo not given), the growth inhibition was 25%.

Still in this test, the particulars now being: S. cerevisiae sgs1 mutant, at 33.0 µM, active compounds read high.
For `CS(=O)(=O)SCc1ccc([N+](=O)[O-])cc1`, the growth inhibition is 99% (active).

Consider `Cc1csc(=S)n1OC(=O)NC1CCCCC1`, for which the growth inhibition was 100% (active).

In the case of `CCOc1ccc(NC(=O)C2=C(C)NC(C)=C(C(=O)Nc3ccc(OCC)cc3)C2c2cccc([N+](=O)[O-])c2)cc1`, the growth inhibition is 44%.

With `CC(C)(C)N=C(NO)c1ccccc1`, the growth inhibition is 39%.

With `CCCCC/C(=C(\C#N)C(=O)OCC)c1ccccc1`, the growth inhibition is 8%.

On to `O=C(NCCCl)Sc1ccc(Cl)cc1`, for which the growth inhibition is 60%.

Turning to `O=C1Nc2ccc(Br)cc2C1=Nc1ccc2c(c1)OCO2`, the growth inhibition is -37%.

With `CCC(C)OC(=O)Nc1ccc(C)c(NC(=O)OC(C)CC)c1` (stereo not given), the growth inhibition was 9%.

In the case of `O=C(O)c1cc2ccc(Cl)cc2c(O)c1C1=CCCCC1`, the growth inhibition was 65%.

Turning to `CN(C)Cc1cc(N=Nc2ccc(Cl)cc2)ccc1OC(=O)c1ccccc1`, the growth inhibition was 42%.

With `CN1CCN(C(=O)/C=C/C(=O)c2ccccc2)CC1`, the growth inhibition is 84% (active).

In the case of `CCCC/C=C/C(C)(C(=O)OCC)C(=O)OCC`, the growth inhibition is 6%.

Regarding `Cc1nc(-c2cc3cc([N+](=O)[O-])ccc3oc2=O)cs1`, the growth inhibition was 62%.

As for `Cc1nc2ccccc2nc1NNc1ccccc1`, the growth inhibition was 16%.

`CN(C)[C@@H]1C(=O)C(C(N)=O)=C(O)[C@@]2(O)C(=O)C3=C(O)c4c(O)cccc4C[C@H]3C[C@@H]12`: the growth inhibition is 98% (active).

Consider `COc1ccc(NC(=O)CC2SC(=Nc3ccccc3C)NC2=O)c([N+](=O)[O-])c1` (stereo not given), for which the growth inhibition was 37%.

Turning to `COc1cc(O)c2c(c1O)C(=O)c1cc(C)ncc1C2=O`, the growth inhibition was 88% (active).

Take `CSc1nnc(SC)nn1`: the growth inhibition is 44%.

On to `COc1cc(/C=C2\CCC/C(=C\c3ccc(O)c(OC)c3)C2=O)ccc1O`, for which the growth inhibition was 5%.

Turning to `CN(C)CCNC(=O)c1cccc2cc([N+](=O)[O-])ccc12`, the growth inhibition is 79% (active).

`CCC(C)(C)c1ccc(Oc2cccc(C(=O)O)c2)cc1`: the growth inhibition was 54%.

Turning to `CCCCCCSc1ncnc2[nH]ncc12`, the growth inhibition is 1%.

Consider `CC(=O)Nc1ccc(/C=C/[N+](=O)[O-])cc1`, for which the growth inhibition is 52%.

In the case of `CCOC(=O)c1[nH]n(-c2ccccc2)c(=O)c1C=NC(=S)C(N)=S`, the growth inhibition was 96% (active).

Take `CCCC(O)C1CC(C(C)C)CCC1C` (stereo not given): the growth inhibition was 15%.

Consider `O=[n+]1c2ccccc2n([O-])c2cc(Br)ccc21`, for which the growth inhibition was 99% (active).

As for `CN(C)CCNC(=O)c1cccc2c1Oc1c(cccc1[N+](=O)[O-])O2`, the growth inhibition was 2%.

On to `Nc1ncc(-c2ccc(Br)cc2)s1`, for which the growth inhibition was 92% (active).

For `Cc1cc2cc3cc(C)c(N)cc3nc2cc1N`, the growth inhibition is 66%.

In the case of `CC12C(=O)OC(=O)C(c3ccccc31)c1ccccc12`, the growth inhibition was 2%.

As for `c1ccc2c(OCC3CO3)cccc2c1` (stereo not given), the growth inhibition was 88% (active).

With `CCOC(=N)c1ccc(O)c(OC)c1`, the growth inhibition was -3%.

Regarding `Nc1cc(N)c(N=Nc2cccc3c(S(=O)(=O)O)cccc23)cc1N=Nc1cc([N+](=O)[O-])ccc1O`, the growth inhibition is 34%.

On to `COC(=O)Oc1cc(Cl)c(Cl)cc1Cl`, for which the growth inhibition is 3%.

With `O=C(O)C1CC(c2ccccc2)=NN1c1ccccc1` (stereo not given), the growth inhibition was 20%.

Consider `COc1cc([C@@H]2c3cc4c(cc3[C@@H](Nc3ccc(NC(=O)c5cc([N+](=O)[O-])cn5C)cc3)[C@H]3COC(=O)[C@H]23)OCO4)cc(OC)c1O`, for which the growth inhibition was 44%.

Regarding `O=C(O)c1ccccc1/C=N/N=C1c2ccccc2-c2ccccc21`, the growth inhibition is 4%.

`O=C1CC(=O)c2ccccc21`: the growth inhibition was 18%.

Regarding `Nc1ncnc2c1ncn2C1OC(CO)CC1O` (stereo not given), the growth inhibition is 72% (active).
